The campaign covered roughly 86,000 compounds. About 1,100 (1.3%) were called active. The list comes from a sample in which actives are over-represented; it also holds similar structures and randomly drawn compounds. A number with no mark means an inactive call.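 How the source made its calls: active means compounds whose percent inhibition of the receptor-coactivator binding signal exceeds about 50% in the single-dose screen (limit read from the data); inactive means the rest.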

Sequence of Estrogen receptor beta (Homo sapiens) (Q92731 whole entry, looked up, the tested form may be a part): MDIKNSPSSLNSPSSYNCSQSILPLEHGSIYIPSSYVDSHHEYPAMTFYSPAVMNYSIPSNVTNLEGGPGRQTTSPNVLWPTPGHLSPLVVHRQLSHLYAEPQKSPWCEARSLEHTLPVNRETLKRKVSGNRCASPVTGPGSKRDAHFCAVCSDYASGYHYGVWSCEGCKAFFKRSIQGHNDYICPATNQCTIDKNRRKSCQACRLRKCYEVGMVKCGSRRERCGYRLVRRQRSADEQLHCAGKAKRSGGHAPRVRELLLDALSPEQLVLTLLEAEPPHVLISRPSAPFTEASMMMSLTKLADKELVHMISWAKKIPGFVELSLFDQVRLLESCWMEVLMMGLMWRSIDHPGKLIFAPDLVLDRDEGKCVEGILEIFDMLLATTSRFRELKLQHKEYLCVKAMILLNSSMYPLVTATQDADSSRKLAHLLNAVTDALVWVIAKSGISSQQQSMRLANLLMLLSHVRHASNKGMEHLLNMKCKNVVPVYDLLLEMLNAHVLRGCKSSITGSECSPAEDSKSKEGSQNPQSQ

The assay concerns the target Estrogen receptor beta (Homo sapiens) (UniProt Q92731). Description: blockers of coactivator peptide binding to ERβ – biochemical, TR-FRET, ERβ LBD, SRC-1 peptide, primary screen (AID 633).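 Further: 0% = receptor plus peptide wells without compound and 100% = peptide-only wells.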 To be noted: TR-FRET ER-beta LBD / SRC1-Cy5 peptide binding; at 25.6 µM; active compounds read high; receptor agonist-loaded with 1 µM estradiol.
As to `O=C(Nc1ccccc1)c1ccc2c(c1)OCO2`, the inhibition was 35.7%. Next, `C=C(C)Cn1c(SCC(=O)NCc2ccco2)nc2sc3c(c2c1=O)CCC3`: 9.18%.

In the case of `COc1ccc(-n2c(SCC(=O)Nc3sc4c(c3C#N)CCCC4)nnc2-c2ccc(O)cc2)cc1`, the inhibition is 60.9% [fluorescence artefact?] (active). Next, `COc1ccc2[nH]cc(/C=C(/C#N)S(=O)(=O)c3ccccc3)c2c1`: 54.7% [fluorescence artefact?] (active); `CCCCOC(=O)Cn1c(=O)n(CC(=O)OCCCC)c2cc(C)ccc21`: -3.48%. Next, `CC(Oc1ccc(Cl)cc1)c1ccnn1S(C)(=O)=O` (stereo not given): -3%. Next, `COCCCn1c2nc3ccccc3nc2c2c(=O)n(Cc3ccc(Cl)cc3)c(C)nc21`: 12.9%; `O=C(CN1CCCCCC1)N1c2ccccc2Sc2ccc(C(F)(F)F)cc21`: -7.5%; `O=C(Cn1nnc(-c2ccccc2)n1)NCc1ccc2c(c1)OCO2`: 9.19%. As for `O=C(N/N=C/C=C/c1ccccc1)C1CC1(c1ccccc1)c1ccccc1` (stereo not given), the inhibition was 16.4%. Next, `N#CCSc1nc2ccccc2c(=O)n1-c1ccccc1`: 8.58%; `CCCc1nc2oc3c(OCC)ncnc3c2c2c1COC(C)(C)C2`: 2.61%; `Cc1ccc(SC(=O)COc2ccc(C)c(C)c2)cc1`: -2.52%. Next, `Cn1nnnc1SCC(=O)Nc1ccccc1C(=O)NC1CC1`: -5.32%; `CC(C)(C)C1CCc2c(sc3nc(SCC(N)=O)nc(N)c23)C1` (stereo not given): -6.07%; `Cc1ccc(OCC(=O)Nc2ccc(-c3nnc(-c4ccco4)o3)cc2)cc1`: 63.5% [fluorescence artefact?] (active). Next, `CC1CN(S(=O)(=O)c2ccccc2)C(C)CN1S(=O)(=O)c1ccccc1` (stereo not given): 1.26%. As for `CCOC(=O)N1CCN(C(=O)c2cc3c(ccc4ccccc43)oc2=O)CC1`, the inhibition was 23.4%. Next, `CCOC(=O)N1CCN(C(c2cccnc2)c2ccc3cccnc3c2O)CC1` (stereo not given): 58% [fluorescence artefact?] (active); `C=CCn1c(=S)[nH]c2nc3c(cc2c1=O)COC(C)(C)C3`: -1.84%; `Cc1cc(S(=O)(=O)NC2CCCCC2)ccc1OCC(=O)NCc1cccnc1`: -4.71%.

On to `C=CCn1c(=O)c2ccccc2n2c(SCC(=O)N3CCCc4ccccc43)nnc12`, for which the inhibition was -1.59%. Next, `CCCCc1nnc(NC(=O)CSc2nc(C)cc(=O)[nH]2)s1`: 27.8%; `COc1ccc(Nc2oc(-c3ccccc3Cl)nc2C#N)cc1`: 76.6% [fluorescence artefact?] (active). On to `O=C(CN1C(=O)CC(c2ccccc2)=Nc2ccccc21)NC1CCCCC1`, for which the inhibition was -6.21%.

With `CCN(CC)CCn1c2ccc(Cl)cc2c2nc(C)sc21`, the inhibition was -0.33%. Next, `COc1cc(OC)c(C(=O)NC2CCCCCC2)cc1OC`: -3.66%; `CCCn1c(=O)c2ccccc2n2c(SCC(=O)/C(C#N)=C(\C)N)nnc12`: 50.4% [fluorescence artefact?] (active). Next, `CS(=O)(=O)N(CC(=O)Nc1ccc(Cl)c(Cl)c1)C1CCCCC1`: -2.05%; `COC(=O)CSc1nc2c(c(C3CC=CCC3)c1C#N)CCC2` (stereo not given): -2.54%. Next, `O=C(Oc1ccccc1C(=S)N1CCCCC1)c1cc([N+](=O)[O-])cc([N+](=O)[O-])c1`: -10.5%; `CCOc1cc(N2CCOCC2)c(OCC)cc1NC(=O)COc1cccc2cccnc12`: 61.6% [fluorescence artefact?] (active); `Cc1nc2ccc(C(=O)N3CCN(c4ccccc4)CC3)cc2s1`: -22%.

Regarding `CC(C)C(=O)NC(NC(=S)NC1CCS(=O)(=O)C1)C(Cl)(Cl)Cl` (stereo not given), the inhibition was 14.7%. Next, `O=C(CCC(=O)c1cccs1)NCc1ccccc1`: 12.1%. Next, `Cc1ccc2nc(S(=O)(=O)O)[nH]c2c1`: 3.08%. Turning to `Cc1ccc(NC(=S)NC(NC(=O)Cc2cccc3ccccc23)C(Cl)(Cl)Cl)cc1` (stereo not given), the inhibition was 40.2%. Next, `O=C(NCc1ccco1)c1cnn2c(C(F)(F)F)cc(-c3ccco3)nc12`: 5.47%; `CCCn1c(C(Cc2ccccc2)NC(=O)COC)nc2ccccc21` (stereo not given): 46.8%.

As for `COc1ccccc1NC(=O)CSc1nnc(C)n1CC1CCCO1` (stereo not given), the inhibition was -11.8%. Next, `O=C(CN1CCSCC1)N/N=C/c1ccc(F)cc1F`: 12.6%; `COc1cc(C2CC(=O)c3cnc(NC(C)=O)nc3C2)cc(OC)c1OC` (stereo not given): -3.76%; `CC1(N2CCOCC2)CC2(O)C(=[N+]1[O-])CCc1nonc12` (stereo not given): 58.1% (active). Next, `C=CCn1c(SCc2cc(C(=O)OC)c(C)o2)nnc1-c1ccncc1`: 51.1% (active); `COc1cc(OC)c(-n2c(C)cc(C=O)c2C)cc1Cl`: 4.25%. Take `CCOC(=O)Cc1csc(NC(=O)CSc2nc(C)cc(=O)[nH]2)n1`: the inhibition is 1.35%.

With `O=C1C2C3C=CC(C4CC34)C2C(=O)N1/N=C/c1ccc(-c2ccccc2[N+](=O)[O-])o1` (stereo not given), the inhibition was 2.95%.

On to `CN(C)CCCNc1c2c(c(C#N)c3nc4ccccc4n13)CCC2`, for which the inhibition is 70.9% [fluorescence artefact?] (active).

As to `Oc1ccc(CNc2ccccc2O)cc1`, the inhibition is 52.5% [fluorescence artefact?] (active).

As for `CC(=O)NC1(c2cccc(F)c2)CCN(CC(=O)NC(C)C)CC1`, the inhibition is -7.62%. Next, `O=C(CSc1nnnn1-c1ccccc1)NCc1ccco1`: 17.8%. On to `O=C(NCc1ccccn1)c1ccc2nc(-c3ccco3)c(-c3ccco3)nc2c1`, for which the inhibition is 93% [fluorescence artefact?] (active).

Consider `CC(CO)N1CCS(=O)(=O)CC1` (stereo not given), for which the inhibition is -15%. Next, `COc1cccc2cc(C(=O)N3CCN(C(=O)c4ccccc4)CC3)c(=O)oc12`: -4.03%; `COc1ccc(C2C(C(C)=O)=C(O)C(=O)N2Cc2cccnc2)cc1` (stereo not given): -18.2%; `N#Cc1c(NC(=O)CSc2nc3ccccc3c(=O)n2Cc2ccco2)sc2c1CCCC2`: 50.4% [fluorescence artefact?] (active). Next, `CC1=C(C(=O)Nc2ccccc2)C(c2ccco2)C(C#N)=C(SCC(N)=O)N1` (stereo not given): -2.8%; `CCn1c(-c2ccoc2C)n[nH]c1=S`: -2.85%; `Cc1cccc(C(=O)N2CCCN(C(=O)c3cccc(C)c3)CC2)c1`: -0.48%. Next, `Cn1nc(-c2ccccc2)c(CSc2cccc(Cl)c2)c1Cl`: -3.81%. Regarding `O=C(NC1CCCC1)C(c1ccccn1)N(C(=O)c1csnn1)C1CCCC1` (stereo not given), the inhibition is 3.18%.

`CCN(CC)CC(=O)c1c[nH]c2ccc(OC)cc12`: the inhibition was -8.33%.

With `CS(=O)(=O)N(CC(=O)NCc1ccco1)c1ccc2c(c1)OCO2`, the inhibition was 44.3%.

In the case of `CC(C)CNC(=O)CC(c1ccccc1)c1c(O)ccc2ccccc12` (stereo not given), the inhibition is -3.69%. Next, `N#Cc1c2c(c(N3CCN(CCO)CC3)n3c1nc1ccccc13)CCCC2`: -8.78%; `CCOc1cc(N2CCOCC2)c(OCC)cc1NC(=O)COC(=O)[C@H](Cc1c[nH]c2ccccc12)NC(C)=O`: -5.51%; `COc1ccc2[nH]c(=O)c(-c3noc(-c4ccc(F)cc4)n3)cc2c1`: 63.8% [fluorescence artefact?] (active). Next, `COC(=O)c1cc2nc(-c3ccccc3)cc(C(F)(F)F)n2n1`: -1.27%; `CC(C)CC(N=C1NC(C)(C)Cc2ccccc21)C(=O)O` (stereo not given): -1.78%. Next, `CCOC(=O)C1=C(C)NC(SC)=NC1c1ccccc1` (stereo not given): -3.63%; `CCN1CCN(C(c2cccnc2)c2cc(Cl)c3cccnc3c2O)CC1` (stereo not given): 72.4% [fluorescence artefact?] (active). For the compound `O=C(COC(=O)C12CC3CC(CC(C3)C1)C2)NCc1ccco1`, the inhibition is 13.8%. Next, `CC(=O)C1=C(C)NC(=O)NC1c1cc(Br)ccc1OCC#N` (stereo not given): -0.75%. Regarding `COc1ccc(N2C(=O)C3CCCN3C2c2cc(OC)c(OC)cc2OC)cc1` (stereo not given), the inhibition was 98.9% [fluorescence artefact?] (active). Regarding `CCOc1cc(NC(=O)c2ccco2)c(OCC)cc1NC(=O)COc1ccccc1`, the inhibition is 48.5%.

Take `Cc1cccc(-c2noc(-c3ccc(F)cc3)n2)c1`: the inhibition was -10.2%. Next, `CC(C)c1nc2ccc(C(=O)O)cc2[nH]1`: 14.7%; `CCCCCCc1cc2cc(-c3nnc(-c4cccc(OC)c4)o3)c(=O)oc2cc1O`: 1.17%. Next, `CCN(c1ccccc1)S(=O)(=O)c1ccc(NC(=O)C(C)(C)C)cc1`: 14.4%; `CCCCOc1ccc(C(=O)NCc2ccncc2)cc1`: 0.29%; `COCCCn1c(Cc2csc(Nc3cccc(Cl)c3)n2)nnc1SCC(=O)OC1CCCCC1`: 77.5% (active). Regarding `CCSc1ccccc1C(=O)NCc1ccc(OC)cc1`, the inhibition is 15.2%. Next, `CC(NC(=O)CN1CCN(Cc2ccc(Cl)cc2)C1=O)c1ccc2c(c1)OCCO2` (stereo not given): -8.28%; `CC(c1ccco1)N(C(=O)Nc1ccccc1)C1CCCCC1` (stereo not given): 0.39%; `CCOc1ccccc1C(=O)NC1CC2CCCC(C1)N2Cc1ccccc1` (stereo not given): 5.21%.

As to `O=C1CSC2=NCN(c3ccccc3)CN12`, the inhibition is -6.24%. Next, `CCOC(=O)c1sc(NC(=O)c2ccncc2)nc1C`: -4.81%; `C=CCc1ccc(OCCOc2cccc(/C=N/n3cnnc3)c2)c(OC)c1`: -5.22%.

Take `CCOc1ccc(C(O)Cc2nc3ccccc3n2C)cc1` (stereo not given): the inhibition was -4.37%.

With `Cc1cc2c(c(=O)n1Cc1ccco1)C(c1ccccc1)C(C#N)=C(N)O2` (stereo not given), the inhibition is -16.4%.

Values taken from PubChem BioAssay AID633 (Emory University Molecular Libraries Screening Center, 2007).
